An excerpt weighted towards active compounds, which were near 21% of everything screened.
VP16 counter = inhibits Gal4-VP16 luciferase reporter, ROR gamma counter-screen; hit rate 3.5% among 310,000; Drosophila S2 Gal4-VP16 UAS-luciferase, luminescence, 20 h; Potency, µM (highest dose often 53.6 µM), most hits filed as inhibitors;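 also: Gal4-VP16 expression switched on by copper sulfate through the metallothionein promoter; nearly all actives have a fitted effect of over 50% in size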
ELG1 repair inh = inhibitors of ELG1-dependent DNA repair in HEK293T cells; Potency, µM (doses to about 46.1 µM), most hits filed as inhibitors; HEK293T ELG1-luciferase reporter, luminescence, 16 h; DNA damage induced by 5-fluorouridine; AID 504467; hit rate 2.3% among 330,000; also: nearly all actives have a fitted effect of over 55% in size
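Step one: seed 2,000 cells per well. Step two: pin-transfer compound or DMSO alongside 5-fluorouridine. Step three: incubate 16 hr, 37 °C, 5% CO2. Step four: add ONE-Glo, wait 30 min, read luminescence.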
RORgamma inh = ROR gamma (mouse) transcription inhibition. Potency, µM (highest dose often 53.6 µM), hits mostly inhibitors. Drosophila S2 Gal4-RORgamma UAS-luciferase reporter, 20 h. hit rate 5.4% among 310,000. AID 2551. P51450; also: nearly all actives have a fitted effect of over 60% in size
Target sequence (P51450 whole entry, looked up, the tested form may be a part): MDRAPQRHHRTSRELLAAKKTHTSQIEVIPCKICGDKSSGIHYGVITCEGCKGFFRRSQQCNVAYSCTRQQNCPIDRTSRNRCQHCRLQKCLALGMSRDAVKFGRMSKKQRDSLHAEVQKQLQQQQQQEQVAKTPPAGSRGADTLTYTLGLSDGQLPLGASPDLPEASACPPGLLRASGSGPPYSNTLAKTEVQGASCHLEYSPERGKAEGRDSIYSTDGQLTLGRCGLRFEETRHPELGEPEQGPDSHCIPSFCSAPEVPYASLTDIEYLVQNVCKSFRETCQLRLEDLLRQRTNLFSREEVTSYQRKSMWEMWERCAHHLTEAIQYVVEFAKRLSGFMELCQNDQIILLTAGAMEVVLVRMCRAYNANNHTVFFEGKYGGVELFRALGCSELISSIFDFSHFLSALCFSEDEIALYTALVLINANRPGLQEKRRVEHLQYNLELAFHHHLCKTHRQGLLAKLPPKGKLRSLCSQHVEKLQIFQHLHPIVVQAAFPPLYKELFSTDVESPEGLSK
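Luciferase reporter read in Schneider cells carrying Gal4-RORγ (mouse) and UAS-Photinus luciferase; cells given compound 1 h before 700 uM copper sulfate induction, then incubated 20 h at ambient temperature.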
TDP1 cell CPT = DT40-hTDP1 cell growth loss with CPT; chicken DT40 Tdp1-/-;hTDP1 cells + 20 nM CPT, ATP luminescence, 48 h; Potency, µM (top dose mostly 46.2 µM), most hits filed as inhibitors; hit rate 12% among 420,000; AID 686979; also: nearly all actives have a fitted effect of over 55% in size
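Chicken DT40 Tdp1-/- cells stably complemented with human TDP1 were seeded at 400 cells/well in medium containing 20 nM camptothecin, exposed to pin-transferred compounds, and grown at 37 °C for at least 48 hr. Viability was read as ATP luminescence.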
IL-1B inflam inh = inflammasome signaling inhibition, IL-1 beta readout | THP-1 LPS/ATP IL-1B secretion, AlphaLISA, 16 h; stronger effect = lower value | activity change, % at 57.5 µM | hit rate 4.7% among 360,000 | AID 743279; in the data active = activity change below about -50%; inconclusive = mostly about -30% to -49%
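Secreted IL-1B measured by AlphaLISA bead assay after 16 h compound exposure of THP-1 cells; compounds (final up to 57.5 uM) added 1 h before LPS (250 ng/mL) and ATP (1.25 mM) stimulation; lower signal means less secretion.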
TDP1 cell noCPT = qHTS for Inhibitors of human tyrosyl-DNA phosphodiesterase 1 (TDP1): qHTS in cells in absence of CPT; DT40 Tdp1-/- hTDP1 cells, no CPT, ATP luminescence, 48 h; Potency, µM (top dose mostly 46.2 µM), usual class: inhibitors; hit rate 15% among 420,000; AID 686978, 2013; also: nearly all actives have a fitted effect of over 55% in size
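Seeded 400 DT40-hTDP1 cells/well (vehicle DMSO, no 20 nM CPT); pinned compounds; ≥48 hr at 37 °C; CellTiter-Glo luminescence as viability measure.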
A number is an active result; – = inactive; ? = inconclusive; · = no result given; [ ] = dose if it differs, or a comment. Unless noted, calls follow the shape of the dose curve; as a rule, active = well fitted curve in the direction sought with a large enough effect; inconclusive = small, poorly fitted or top-dose-only effect, or another doubt; inactive = no such curve, though single readings can be large; an effect the other way counts as inactive or inconclusive.

SMILES	VP16 counter	ELG1 repair inh	RORgamma inh	TDP1 cell CPT	IL-1B inflam inh	TDP1 cell noCPT
CCOc1ccc(OCCC(=O)OCC(=O)N2CCN(S(=O)(=O)c3ccc(C)cc3C)CC2)cc1	·	·	·	?	–	–
O=C(Nc1cccc2cccnc12)c1ccc(Cl)cc1	–	?	–	–	–	–
O=C(O)C(Cc1ccc(Cl)cc1)Sc1nc2ccccc2[nH]1 (stereo unspecified)	–	–	–	–	–	–
C=CCn1cc(C(C)=O)c(=O)[nH]c1=O	–	–	–	–	–	–
COc1ccccc1NC(=O)Nc1ccc(C(=O)N2CCCCC2)cc1	–	?	–	?	?	20.6µM
O=c1cc[nH]c2ccc(Cl)cc12	–	–	–	–	–	–
NCCCNc1ccc([N+](=O)[O-])cc1C(F)(F)F	–	–	–	–	-51	13µM
Nc1c(C(=O)N/N=C/c2cccnc2)oc2nc(-c3ccccc3)cc(-c3ccco3)c12	–	7.3µM	–	?	·	14.6µM
CC(=O)c1sc(NC(=O)COc2ccccc2)nc1C	–	?	–	–	–	–
COCC(=O)NCc1nc2cccnc2n1Cc1ccc(F)cc1	·	·	·	–	·	–
S=c1nc(-c2ccccc2)[nH]n1-c1ccccc1	11µM	–	7.9µM	–	–	23µM
COC(=O)c1ccc2nc(NC(=O)C(C)C)sc2c1	–	?	?	–	–	?
CCC(=O)NC1(Cc2ccc(O)cc2)CCCCC1	–	–	–	–	–	–
O=C(c1ccc(Cn2c(=S)[nH]c3ccc(Br)cc3c2=O)cc1)N1CCN(C2CCCCC2)CC1	?	?	11.2µM	?	–	?
Cc1ccc(S(=O)(=O)N2C[C@H]3N(C(=O)OC(C)C)N(C(=O)OC(C)C)C[C@H](OC(=O)NCc4ccccc4)[C@@]3(O)C2)cc1	·	·	·	21µM	–	21µM
Cc1nc(-c2c(C(F)(F)F)noc2-c2ccc(O)cc2O)cs1	–	–	–	?	–	?
Cc1cc(F)ccc1C(O)c1ncc(-c2cccc(OCc3ccccc3)c2)[nH]1 (stereo unspecified)	·	·	·	?	–	16µM
CCOC(=O)c1c(-c2ccc(C)cc2)csc1NC(=O)C1CCCO1 (stereo unspecified)	–	?	–	?	–	25.9µM
Cc1ccc(C2C=C(c3ccccc3)Nc3nc(NS(C)(=O)=O)nn32)cc1 (stereo unspecified)	·	·	·	–	·	–
COC(=O)[C@@]12CCCN1[C@H](c1ccc(-c3ccc(Cl)c(Cl)c3)c(OC)c1)[C@H]1C(=O)N(C)C(=O)[C@H]12	·	?	·	13µM	?	23.1µM
C=CCOC(=O)C1=C[C@@H](c2ccc(C(F)(F)F)cc2)[C@H](CCCO)[C@@H](OCC)O1	–	–	–	23.1µM	–	11.6µM
CN(C(=O)Cn1nnc(-c2ccc(S(C)(=O)=O)cc2)n1)c1ccccc1	·	·	·	–	·	–
COc1ccc(N2CCN(C(=O)c3cc(-c4cc(OC)ccc4OC)nc4ccccc34)CC2)cc1	·	7.3µM	·	23µM	–	23µM
COC(=O)N(C)C[C@H]1OCc2cnnn2CCCC(=O)N([C@@H](C)CO)C[C@H]1C	·	·	·	–	–	–
CCCCCc1cc(=O)oc2c(C(CCN3CCCCC3)c3ccc(OC)cc3)c(OC)cc(OC)c12 (stereo unspecified)	?	–	?	?	?	16µM
SMILES	VP16 counter	ELG1 repair inh	RORgamma inh	TDP1 cell CPT	IL-1B inflam inh	TDP1 cell noCPT
NC(=S)NN=Cc1c[nH]c2nccnc12	·	·	·	16µM	–	13µM
COc1ccc(NC(=O)N2CCC(n3c(C)nc4cccnc43)CC2)cc1OC	·	·	·	–	·	–
CCCNC(=O)c1cc(C2CCCN(C(=O)c3ccc4ccccc4c3)C2)on1 (stereo unspecified)	·	·	·	18µM	–	23µM
CN(Cc1nc(Cc2ccccc2F)no1)[C@@H]1CS(=O)(=O)C[C@H]1O	–	–	–	–	–	–
CC(C)[C@H](NS(=O)(=O)c1ccccc1)C(=O)OCC(=O)NC1CCCCC1	·	–	·	?	–	?
Cc1ccc(C)c(N(CC(=O)NC2CCCC2)C(=O)c2cc3cc4cc(C)ccc4nc3s2)c1	–	–	–	8.2µM	–	11µM
COc1ccc(C)cc1NC(=O)C(Sc1nnc(-c2ccncc2)n1-c1ccc(Cl)cc1)c1ccccc1 (stereo unspecified)	–	?	–	?	-59	16µM
Cc1ccc(S(=O)(=O)N2CCCCC2)cc1NC(=O)CSc1nc(N)cc(=O)[nH]1	·	–	·	–	–	–
CCOC(=O)c1c(C)[nH]c(C)c1S(=O)(=O)N1CCC(C(=O)Nc2ccc(C)c(N(C)C)c2)CC1	·	·	·	–	·	?
O=C(c1csnn1)N1CCC[C@@]2(CCN(C(c3ccccc3)c3ccccc3)C2)C1	–	·	–	?	·	18.4µM
OC(CN1CCOCC1)Cn1c2ccccc2c2ccccc21 (stereo unspecified)	–	–	–	–	–	?
O=c1c2ccccc2[nH]c(=S)n1CCc1ccccc1	3.16µM	?	1.58µM	–	–	–
COc1ccc(OC)c(C(Cc2ccnc3ccccc23)Cc2ccnc3ccccc23)c1	·	·	·	12.6µM	·	12.6µM
CCOC(=O)C1Nc2c(cc(C(F)(F)F)cc2[N+](=O)[O-])C2c3ccccc3CC12 (stereo unspecified)	·	·	·	18µM	–	?
CN(C)c1ncc2nc(CCc3ccccc3)c(=O)n(-c3ccccc3)c2n1	–	·	–	–	·	–
CCn1c(SCC(=O)Nc2cc(OC)ccc2OC)nnc1C1CCCCC1	–	?	–	29µM	–	–
O=C1CCC(C(=O)N2CCCC(N3CCN(c4cccc(C(F)(F)F)c4)CC3)C2)=NN1 (stereo unspecified)	–	–	–	–	–	–
COc1ccc(-c2c(-c3ccc(O)cc3O)n[nH]c2C)cc1OC	–	?	–	?	–	18.4µM
O=C(N/N=C/c1cccc(C(F)(F)F)c1)c1cc2c(s1)-c1ccccc1CC2	–	–	–	?	–	?
